# Results published in PubChem BioAssay (EPA / NIEHS).
# Activity calls are given as the source filed them. Rule for the calls: active = hit-call score of the fitted dose curve at least 0.9, where 1 is the maximum; inactive = score below 0.9.
# Biological target: Signal transducer and activator of transcription 3 (Homo sapiens) (UniProt P40763)
# Test: ATG_STAT3_CIS: Attagene CIS-FACTORIAL HepG2 Assay for human Signal Transducer and Activator of Transcription 3 (STAT3) (AID 2282963)
# Conditions: HepG2, Attagene cis-factorial STAT3 reporter transcription; actives raise or lower the signal
# Description: ATG_CIS is a cell-based, multiplexed-readout assay that uses HepG2, a human liver cell line, with measurements taken at 24 hours after chemical dosing in a 24-well plate.ATG_STAT3_CIS is one of 52 assay component(s) measured or calculated from the ATG_CIS assay. It is designed to make measurements of mRNA induction, a form of inducible reporter, as detected with fluorescence intensity signals by Reverse transcription polymerase chain reaction (RT-PCR) and Capillary electrophoresis technology.Data from the assay component ATG_STAT3_CIS was analyzed into 1 assay endpoint. This assay endpoint, ATG_STAT3_CIS, was analyzed with bidirectional fitting relative to DMSO as the negative control and baseline of activity. Using a type of inducible reporter, measures of mRNA for gain or loss-of-signal activity can be used to understand the reporter gene at the transcription factor-level as they relate to the gene STAT3. Furthermore, this assay endpoint can be referred to as a primary readout, because this assay has produced multiple assay endpoints where this one serves a reporter gene function. To generalize the intended target to other relatable targets, this assay endpoint is annotated to the dna binding intended target family, where the subfamily is stat protein.
# Human liver HepG2 cells are transiently transfected with multiple reporter transcription units (MRTUs) in 6-well plates using FuGene 6 reagent (Roche; 3 ml FuGene/1 mg DNA). The MRTU constructs are regulated by a cis-regulating element (promoter). […] A major difference between the CIS and TRANS system is that in CIS activities of endogenous TFs are measured, whereas the TRANS assay evaluates changes in activities of exogenous, chimeric NR-Gal4 proteins. […] At the end of 24 hour incubation, total RNA was isolated using TriZol reagent (Invitrogen). The isolated RNA is then reverse-transcribed using oligo(dT) primer and Mo-MLV reverse transcriptase (Invitrogen) with DNAse I (Ambion) treatment for 30 min. The one-tenth of the produced cDNA was amplified by PCR using Taq DNA polymerase (Invitrogen) and two reporter sequence-specific primers. The PCR products were fluorescently labeled by primer extension with 6-arboxyfluorescein (6-FAM) 5'-labeled reporter sequence-specific primer (2 min at 95 C, 20 s at 68 C and 10 min at 72 C) and these products were digested with 5U of HpaI (New England Biolabs) for 2h at 37 C. The fragments were purified using Qiaquick PCR columns (Qiagen), analyzed on an ABI 3130xL genetic analyzer (Applied Biosystems) with peak positions identified by using a set of X-rhodamine (ROX)-labeled MapMarker1000 molecular weight standards (BioVentures). The raw capillary electrophoresis data was processed using Attagraph software (Attagene).
# Signal transducer and activator of transcription 3 (Homo sapiens), sequence (P40763 whole entry, looked up): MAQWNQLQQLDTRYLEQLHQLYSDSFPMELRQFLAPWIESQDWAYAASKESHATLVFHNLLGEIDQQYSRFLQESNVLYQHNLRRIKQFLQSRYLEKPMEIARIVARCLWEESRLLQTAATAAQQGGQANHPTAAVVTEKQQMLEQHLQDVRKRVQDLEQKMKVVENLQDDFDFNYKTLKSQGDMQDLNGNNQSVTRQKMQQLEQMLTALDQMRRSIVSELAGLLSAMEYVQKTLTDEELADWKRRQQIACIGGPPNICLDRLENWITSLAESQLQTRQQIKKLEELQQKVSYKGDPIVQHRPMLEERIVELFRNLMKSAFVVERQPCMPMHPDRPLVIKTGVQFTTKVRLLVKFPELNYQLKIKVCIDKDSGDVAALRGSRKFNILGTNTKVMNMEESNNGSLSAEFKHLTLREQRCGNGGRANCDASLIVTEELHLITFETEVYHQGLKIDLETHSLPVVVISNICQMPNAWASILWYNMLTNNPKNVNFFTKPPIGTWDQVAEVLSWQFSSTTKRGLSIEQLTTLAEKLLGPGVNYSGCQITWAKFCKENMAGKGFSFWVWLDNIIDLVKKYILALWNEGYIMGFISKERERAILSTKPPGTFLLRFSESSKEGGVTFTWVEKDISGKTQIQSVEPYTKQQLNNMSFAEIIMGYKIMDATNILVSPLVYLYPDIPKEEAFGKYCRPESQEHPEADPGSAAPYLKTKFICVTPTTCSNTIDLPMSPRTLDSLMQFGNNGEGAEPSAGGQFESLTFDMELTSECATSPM
row,Compound,outcome
1,O=C(O)Cc1ccccc1Nc1c(Cl)cccc1Cl,inactive
2,CC1(C)CC(N=C=O)CC(C)(CN=C=O)C1 (stereo not given),inactive
3,Cc1cc(=O)[nH]c(=S)[nH]1,inactive
4,Cc1ccc2ncccc2c1,inactive
5,Cc1cc(NC(=O)C(=O)O)cc(C)c1Oc1ccc(O)c2c1CCC2,inactive
6,CC1(C)NC(=O)NC1=O,inactive
7,COc1ccc(C)cc1N,inactive
8,OC[C@@H](O)[C@@H](O)[C@H](O)[C@H](O)CO,inactive
9,CCCCOC(=O)CCCCCCCCC(=O)OCCCC,inactive
10,COc1cc(-c2nc(NC(=O)c3cc4cc(C)cc(C)c4n3CC(=O)O)sc2CCC2CCCCC2)c(OC)cc1Cl,inactive
11,CC(=O)Oc1ccccc1C(=O)O,inactive
12,Cc1ccccc1Cl,inactive
13,CCCCN(CCCC)CCCC,inactive
14,Nc1ccc2c(c1)C(=O)c1ccccc1C2=O,inactive
15,CC(CO)OC(C)CO (stereo not given) (tested in a mixture with another compound),inactive
16,CC(=O)OC/C=C(\C)CCC=C(C)C,inactive
17,Cc1cccc([N+](=O)[O-])c1C,inactive
18,COC(=O)c1ccc(O)cc1,inactive
19,COc1ccc(S(=O)(=O)N2C(=O)[C@@](c3ccccc3OC)(N3C[C@H](O)C[C@H]3C(=O)N(C)C)c3cc(Cl)ccc32)c(OC)c1,inactive
20,CCCCCCOCCO,inactive

row,Compound,outcome
1,CC1=C(/C=C/C(C)=C/C=C/C(C)=C/CO)C(C)(C)CCC1,inactive
2,COCCOCCOC,inactive
3,CC(C)c1ccc(C(=O)N=C(N)N)cc1S(C)(=O)=O,inactive
4,COc1cccc2c1C(=O)c1c(O)c3c(c(O)c1C2=O)C[C@@](O)(C(=O)CO)C[C@@H]3O[C@H]1C[C@H](N)[C@H](O)[C@H](C)O1,inactive
5,FC(F)(F)C(F)(F)C(F)(F)C(F)(F)C(F)(F)C(F)(F)CCI,inactive
6,Cc1nc(C)nc(N2C[C@@H](C)N(c3ccnc([C@@H](C)O)n3)[C@@H](C)C2)n1,inactive
7,CCCCCC(=O)O,inactive
8,COc1cc(C=O)ccc1O,inactive
9,COc1ccc2c(c1)c(CC(=O)O)c(C)n2C(=O)c1ccc(Cl)cc1,inactive
10,CC(=O)C(C)=CC1C(C)=CCCC1(C)C (stereo not given),inactive
11,CC=Cc1ccc(O)c(OC)c1,inactive
12,CCCCCCCCCCCCCO,inactive
13,COCCOC[C@H](CC1(C(=O)NC2CCC(C(=O)O)CC2)CCCC1)C(=O)Oc1ccc2c(c1)CCC2 (stereo not given in full),inactive
14,CCNc1cccc(C)c1,inactive
15,CC(C)(C)c1cc(O)c(C(C)(C)C)cc1O,inactive
16,CCOc1ccc2c(c1)C(C)=CC(C)(C)N2,inactive
17,O=C(OCCCCCOC(=O)c1ccccc1)c1ccccc1,inactive
18,CCc1c(C(=O)NN2CCCCC2)nn(-c2ccc(Cl)cc2Cl)c1-c1ccc(Br)cc1,inactive
19,c1cc(-c2ccncc2)ccn1,inactive
20,NC(=O)Cn1c(=O)cc(CCN2CCN(c3nccc4sccc34)CC2)c2ccc(F)cc21,inactive
